Screening results from PubChem.
AGP1 TOR yeast – alters AGP1-GFP fluorescence in TOR pathway yeast screen; S. cerevisiae AGP1-GFP multiplex flow cytometry, 3 h; GFP as percent of DMSO wells; GFP response vs DMSO, % at 10 µM; 320,000 compounds, 0.02% hits; AID 2066;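 active = GFP response relative to DMSO above a set limit, near screen average plus 3 SD, cut at about 150% in these data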;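 note: median GFP channel fluorescence of the gated AGP1 strain per well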
RPL19A-GFP yeast – alters RPL19A-GFP fluorescence in TOR pathway yeast screen; S. cerevisiae RPL19A-GFP strain, flow cytometry, 3 h; stronger effect = lower value; percent response vs DMSO, % at 10 µM; 330,000 compounds, 0.3% hits;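 active = percent response vs DMSO below 50%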;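 note: median channel GFP fluorescence of the barcoded RPL19A-GFP strain; ratio of sample median GFP to plate DMSO average so 100% = DMSO; lower means less RPL19A-GFP as with rapamycin TOR inhibition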
MEP2 TOR yeast – alters MEP2-GFP fluorescence in TOR pathway yeast screen; S. cerevisiae MEP2-GFP strain, flow cytometry GFP, 3 h; 100% = DMSO control level; GFP response vs DMSO, % at 10 µM; 330,000 compounds, 0.51% hits; AID 2016;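 active = GFP response versus DMSO above a set limit, roughly screen mean plus 3 SD, cut at about 180% in these data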;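 note: median GFP fluorescence of the barcode-gated MEP2-GFP cells per well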
CIT2 TOR yeast – alters CIT2-GFP fluorescence in TOR pathway yeast screen; 320,000 compounds, 0.065% hits; S. cerevisiae CIT2-GFP strain, flow cytometry, 3 h; 100 means same as DMSO wells; GFP response vs DMSO, % at 10 µM;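 active = GFP response relative to DMSO above a set limit, near the screen mean plus 3 SD, cut at about 150% in these data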;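 note: ratio of well median GFP fluorescence to mean of DMSO wells on the plate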
LAP4-GFP MLPCN – alters LAP4-GFP fluorescence in TOR pathway yeast screen; S. cerevisiae LAP4-GFP multiplex, flow cytometry GFP, 3 h; median GFP as percent of DMSO wells; GFP response vs DMSO, % at 10 µM; 320,000 compounds, 0.34% hits; AID 2023;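 active = GFP response vs DMSO above a set limit, about the screen mean plus 3 SD, cut at about 150% in these data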
LAP4-GFP pick2 – yeast LAP4-GFP modulation, second cherry pick | shares compounds with LAP4-GFP MLPCN | S. cerevisiae LAP4-GFP strain, flow cytometry GFP, 3 h | GFP response vs DMSO, % at 10 µM | 590 compounds, 20% hits | AID 2621;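 active = GFP signal as percent of the solvent control above about 150%, meaning raised reporter expression, limit read from the data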;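 note: ratio of well median GFP fluorescence to plate DMSO mean so 100% = DMSO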
MEP2 cherry2 – yeast MEP2-GFP modulation, second cherry pick; shares compounds with LAP4-GFP MLPCN; S. cerevisiae MEP2-GFP strain, flow cytometry GFP, 3 h; GFP response vs DMSO, % at 10 µM; 590 compounds, 10% hits;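 active = GFP signal above 150% of the solvent control wells, that is a rise of more than half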;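 note: median channel GFP fluorescence of all gated yeast cells per well; ratio of median GFP to plate DMSO average so 100% = DMSO level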
RPL19A GFP CP2 – second confirmation of modulators of TOR reporter RPL19A-GFP in yeast. shares compounds with LAP4-GFP MLPCN. S. cerevisiae RPL19A-GFP strain, flow cytometry GFP, 3 h; stronger effect = lower value; 100% means same as DMSO wells. GFP response vs DMSO, % at 10 µM. 590 compounds, 3% hits. AID 2623;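 active = under 65% GFP response relative to DMSO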;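 note: median GFP channel fluorescence per well over the all cells gate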
CIT2 GFP CP2 – second confirmation of modulators of TOR reporter CIT2-GFP in yeast | 590 compounds, 8% hits | S. cerevisiae CIT2-GFP strain, flow cytometry GFP, 3 h; DMSO control wells read 100% | GFP response vs DMSO, % at 10 µM | shares compounds with LAP4-GFP MLPCN | AID 2624;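 active = GFP response vs DMSO above about 150%, limit read from the data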;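 note: median green fluorescence per well over all gated yeast cells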
AGP1 GFP CP2 – reconfirmed modulator of AGP1-GFP TOR reporter in yeast. shares compounds with LAP4-GFP MLPCN. S. cerevisiae AGP1-GFP strain, flow cytometry GFP, 3 h. percent response vs DMSO, % at 10 µM. 590 tested, under 10 active;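 active = over 150 percent of DMSO response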;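 note: median GFP channel fluorescence over all cells without mother daughter split; sample median GFP divided by mean DMSO control so 100% equals DMSO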
Yeast autofluor – yeast s288c autofluorescence artifact, counter-screen; AID 2757; 610 tested, under 10 active; S. cerevisiae s288c, 520 nm autofluorescence, flow cytometry, 3 h; stronger effect = higher value; zero means same as solvent-only cells; shares compounds with LAP4-GFP MLPCN; fluorescence change (kMESF span) at 33 µM;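 active = fluorescence span over the dose series, or activity score, above about 33, limit read from the data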
s288c autofl DR – TOR screen hit shows autofluorescence in yeast s288c; shares compounds with LAP4-GFP MLPCN; S. cerevisiae s288c parental, compound autofluorescence, flow cytometry, 3 h; fluorescence change (span) at 33 µM; 110 tested, under 10 active; AID 488829;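 active = fluorescence change span, or the activity score built from it, above 25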
TORC1 bypass gr – stops wildtype yeast growth while TORC1 bypass cells still grow; shares compounds with LAP4-GFP MLPCN; S. cerevisiae BY4741 spot growth rating, 48-72 h; stronger effect = lower value; growth rating (0-3) at 30 µM; 120 tested, under 10 active; AID 504456;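 active = growth rating at most 1 for wild type yeast while the TORC1 bypass strain still grows fully, rated 3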
The depositor's hits bear a star; · = no result given. Compounds with a hit are over-represented: about 0.92% of the library has one in this group of screens.

SMILES	AGP1 TOR yeast	RPL19A-GFP yeast	MEP2 TOR yeast	CIT2 TOR yeast	LAP4-GFP MLPCN	LAP4-GFP pick2	MEP2 cherry2	RPL19A GFP CP2	CIT2 GFP CP2	AGP1 GFP CP2	Yeast autofluor	others
N/C(Cc1ccc(Cl)cc1)=N\OC(=O)c1ccc2ccccc2c1	102.5	106.8	107.5	102.4	98.3	·	·	·	·	·	·
Cc1cc(C)cc(NC(=O)[C@H](NC(=O)[C@@H]2Cc3ccccc3CN2)c2ccccc2)c1	104.5	102.4	99.8	107.2	104.8	·	·	·	·	·	·
COc1ccc(OC)c(C(=O)NC(CC(N)=O)c2ccc(N3CCN(c4ccc(F)cc4)CC3)c([N+](=O)[O-])c2)c1 (stereo unspecified)	86.3	98.2	86.8	84.8	118.8	·	·	·	·	·	·
O=C(Nc1ccccc1)Nc1cccc(C(F)(F)F)c1	94.5	94.5	99.7	95.8	98.2	·	·	·	·	·	·
Cc1ccc(CS(=O)Cc2ccc(C(=O)NCc3ccccc3)o2)cc1 (stereo unspecified)	104.3	110.0	107.7	107.0	104.8	·	·	·	·	·	·
COc1cc(C(=O)NCc2nnc(SCC(=O)Nc3nccs3)o2)cc(OC)c1OC	76.0	50.3	168.8	98.0	87.0	101.0	99.8	98.5	109.7	96.9	·
N/C(Cc1ccc(Cl)cc1)=N\OC(=O)c1cccc2ccccc12	74.3	90.9	118.1	124.7	195.7*	·	·	·	·	·	1.71	s288c autofl DR=0.89;TORC1 bypass gr=3
CC1(c2ccc(OC(F)F)cc2)NC(=O)N(/N=C/c2c(O)ccc3ccccc23)C1=O (stereo unspecified)	106.4	109.7	101.2	106.4	105.8	·	·	·	·	·	·
CC(Oc1cc2oc(=O)c3c(c2cc1Cl)CCC3)C(=O)NCCN1CCOCC1 (stereo unspecified)	23.8	58.2	142.3	108.3	89.9	99.0	106.5	100.9	105.2	103.3	-0.1
COc1ccc(-n2c(C)cc(C(=O)CSc3nnc(-c4ccoc4C)n3C)c2C)cc1	95.4	97.6	90.0	87.0	99.4	·	·	·	·	·	·
Cc1ccc(S(=O)(=O)/N=C(\Sc2ccccc2)c2ccccc2)cc1	103.6	89.0	95.6	79.8	173.6*	·	·	·	·	·	0
COc1cc(C=C2C(=O)c3ccccc3C2=O)cc(OC)c1	90.6	93.1	91.4	89.3	119.6	99.2	96.1	97.8	105.7	100.7	0
Cc1cc(S(=O)(=O)ON2C(=O)c3ccccc3C2=O)ccc1F	89.5	98.8	100.8	95.4	172.6*	·	·	·	·	·	1.23
CN(C)NC(=S)Nc1ccc(S(=O)(=O)N2CCCCC2)cc1	66.1	64.8	100.0	87.1	97.5	107.2	108.3	99.7	112.6	100.0	-0.1
COc1ccc(C(=O)NNC(=S)NC(=O)/C=C/c2cccs2)cc1	132.6	98.2	109.0	100.7	186.1*	·	·	·	·	·	0.82	s288c autofl DR=0.21;TORC1 bypass gr=3
CCC(=O)N/N=C/c1ccc(-c2ccc([N+](=O)[O-])cc2)o1	92.8	95.4	95.1	88.0	100.2	·	·	·	·	·	·
CC(C)CC(=O)NC(=S)Nc1nc(-c2ccccc2)cs1	24.7	62.2	137.6	78.6	96.8	98.2	96.1	99.5	105.7	97.9	0
CN1CCC(OC(=O)c2ccco2)CC1	104.8	101.8	96.6	104.2	104.4	·	·	·	·	·	·
N/C(=N\OC(=O)c1ccccc1Cl)c1ccc(Cl)cc1	78.8	88.1	104.3	168.8*	142.7	·	·	·	·	·	0.9
Cc1ccc(C(=O)CC2SC(N)=NC2=O)cc1 (stereo unspecified)	106.9	101.2	103.8	101.3	100.3	·	·	·	·	·	·
N/C(Cc1ccc(Cl)cc1Cl)=N\OC(=O)c1cccs1	46.7	77.0	110.9	130.2	217.2*	197.4*	158.9*	83.9	186.3*	74.8	1.42
Cc1ccc(CNC(=O)c2cn(C3CCCCC3)c(=O)c3c2c2ccccc2n3C)o1	100.5	99.2	101.5	103.0	98.3	·	·	·	·	·	·
COc1ccc(OCc2cc(C(=O)NC3CCOC(C)(C)C3)no2)c2ccccc12 (stereo unspecified)	93.3	94.7	94.8	93.1	96.7	·	·	·	·	·	·
COc1cc(/C=C2/C(=O)c3cccc([N+](=O)[O-])c3C2=O)c(Br)cc1O	86.5	95.9	82.2	92.8	108.7	135.6	116.5	109.3	116.5	103.8	0.1
Cc1ccc(S(=O)(=O)/N=C(/Sc2ccccc2C(=O)O)c2ccccc2)cc1	93.8	97.5	97.3	91.3	97.7	110.6	101.5	101.9	105.2	93.5	·
SMILES	AGP1 TOR yeast	RPL19A-GFP yeast	MEP2 TOR yeast	CIT2 TOR yeast	LAP4-GFP MLPCN	LAP4-GFP pick2	MEP2 cherry2	RPL19A GFP CP2	CIT2 GFP CP2	AGP1 GFP CP2	Yeast autofluor	others
O=C(NCC(=O)N(c1ccccc1)C(C(=O)NC1CCCCC1)c1cccnc1)c1ccco1 (stereo unspecified)	108.6	102.6	104.0	110.4	102.1	·	·	·	·	·	·
CCO[C@H]1OC(C(=O)N2CCOCC2)=C[C@@H](c2cn(C(C)=O)c3ccccc23)[C@@H]1CCCO	119.6	74.4	507.0*	111.2	222.6*	99.2	96.1	100.4	102.9	100.3	·
O=C(NCc1ccccc1Cl)[C@@H]1CCCN1S(=O)(=O)c1ccc(Cl)cc1	101.7	98.1	93.3	103.7	99.6	·	·	·	·	·	·
COc1ccccc1C(=O)N/N=C(\C)CC(=O)Nc1ccc(Cl)cn1	99.5	93.5	89.9	90.0	108.2	·	·	·	·	·	·
Cc1ccc(NC(=O)CS(=O)CC(=O)N(C(C)C(=O)NC2CCCCC2)C(C)(C)C)cc1 (stereo unspecified)	102.9	97.0	95.5	105.2	91.8	·	·	·	·	·	·
O=C(/C=C/c1ccccc1Cl)c1ccc(O)cc1	97.7	99.2	101.3	84.8	·	·	·	·	·	·	·
O=S(=O)(CCc1ccncc1)c1ccc(Cl)cc1	97.8	104.0	104.5	106.3	98.4	·	·	·	·	·	·
